DT40 TDP1 no CPT – qHTS for Inhibitors of human tyrosyl-DNA phosphodiesterase 1 (TDP1): qHTS in cells in absence of CPT. DT40 Tdp1-/- hTDP1 cells, no CPT, ATP luminescence, 48 h. Potency, µM (titrated, usually from 46.2 µM), for the others: at the top dose activity change, negative = growth inhibition, hits mostly inhibitors. 15% of 420,000 active. AID 686978, 2013; also: potency is read from the fitted curve at half-maximal effect; nearly all actives have a fitted effect of over 55% in size
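Growth of hTDP1-complemented DT40 Tdp1-knockout cells is measured by ATP luminescence after at least 48 hr compound exposure at 37 °C, with DMSO substituting for the 20 nM CPT used in the parallel screen.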
IL-1B inflam inh – blocks inflammasome-driven IL-1 beta release | THP-1 LPS/ATP IL-1B secretion, AlphaLISA, 16 h; active compounds read low | 4.7% of 360,000 active | AID 743279 | activity change, % at 57.5 µM; in the data active = activity change below about -50%; inconclusive = mostly about -30% to -49%
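THP-1 cells pretreated 1 hr with compounds (up to 57.5 uM final), then stimulated with LPS (250 ng/mL final) plus ATP (1.25 mM final); secreted IL-1B measured by AlphaLISA after 16 hr, decreased signal indicating inhibition.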
DT40 TDP1 CPT – DT40-hTDP1 cell growth loss with CPT; Potency, µM (highest dose often 46.2 µM), for inactives: at the highest dose activity change, negative = growth inhibition, hits mostly inhibitors; chicken DT40 Tdp1-/-;hTDP1 cells + 20 nM CPT, ATP luminescence, 48 h; 12% of 420,000 active; AID 686979; also: potency is read from the fitted curve at half-maximal effect; nearly all actives have a fitted effect of over 55% in size
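Chicken DT40 Tdp1-/- cells complemented with human TDP1, 400 cells/well, exposed to compounds plus 20 nM camptothecin for at least 48 h at 37 C; viability read as ATP content by CellTiter-Glo luminescence.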
HT1080-NT tox – kills 2HG-producing HT-1080-NT fibrosarcoma cells. HT-1080-NT fibrosarcoma viability, CellTiter-Glo ATP luminescence, 48 h. Potency, µM (top dose mostly 46.1 µM), inactives show top-dose activity, negative = less viability, hits mostly cytotoxic. 1.6% of 360,000 active. AID 686970;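 also: NT is the 2HG producing partner of a matched IDH1 knockdown line; potency is read from the fitted curve at half-maximal effect; 0% = DMSO-treated cells and -100% = media-only wells without cells; nearly all actives have a fitted effect of over 55% in size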
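Fibrosarcoma NT cells, 750 per well in 5% FBS RPMI, were exposed to compound for 48 hours. Viability: CellTiter-Glo luminescence.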
HT1080 IDH1KD tx – HT-1080 IDH1 knockdown cell toxicity (counter line); HT-1080 IDH1 knockdown viability, ATP luminescence, 48 h; Potency, µM (doses to about 46.1 µM), inactives show at the top dose activity, negative = toxicity, hits mostly cytotoxic; 2% of 360,000 active; AID 686971;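 also: potency is read from the fitted curve at half-maximal effect; 0% = DMSO wells and -100% = cell-free medium wells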
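CellTiter-Glo luminescence after 48 h compound exposure at 37 degrees C of IDH1-knockdown HT-1080 cells in 5% FBS RPMI. %Activity scaled between DMSO wells and cell-free media wells, with curves fitted and assigned curve classes.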
* marks the source's active call; other numbers are inactive results; ? = inconclusive; nt = no result shown; [ ] = remark or other dose. Rows were chosen to be rich in hits. Some 19% of all compounds tested hit in one or more screens of this group. Unless noted, calls follow the shape of the dose curve; as a rule, active = well fitted curve in the direction sought with a large enough effect; inconclusive = small, poorly fitted or top-dose-only effect, or another doubt; inactive = no such curve, though single readings can be large; an effect the other way counts as inactive or inconclusive. Unless noted, % is scaled to controls: 0 for no effect and ±100 for the full control effect.

SMILES | DT40 TDP1 no CPT | IL-1B inflam inh | DT40 TDP1 CPT | HT1080-NT tox | HT1080 IDH1KD tx
CN1C(=O)CN(CCN2CC(=O)N(C)C(=O)C2)CC1=O | 5% | 6 | 6% | 2% | 4%
Cc1cccc(CSc2ncnc3c2cnn3Cc2ccccc2)c1 | ? | -9 | -22% | 6% | 2%
Cc1c(Cl)cccc1Nc1nc(N)nc(CN2CCc3ccccc3C2)n1 | -14% | ? | -15% | -18% | -22%
COc1cccc(-c2csc(N3CCN(C(=S)Nc4ccc(Cl)cc4)CC3)n2)c1 | ? | -82* | ? | -21% | 0%
C/C(=N\Nc1nc2ccccc2[nH]1)c1ccc(N2CCOCC2)cc1 | 16µM* | -96* | ? | ? | ?
CCc1cccc(C)c1NC(=O)Cn1ccn(Cc2ccc(Cl)cc2)c(=O)c1=O | -21% | nt | -11% | nt | nt
COc1ccc(C2=NNC(c3cccs3)=Nc3ccc(OC)cc32)cc1 | -27% | -22 | -11% | -6% | 0%
CC(C)(C)c1ccc(C(=O)NNc2ncccc2-n2cccc2)cc1 | 13µM* | -5 | 13µM* | -5% | -1%
C=CCN(C1CCCCC1)S(=O)(=O)c1ccc2c(c1)oc(=O)n2C | ? | 15 | 8.2µM* | -4% | 0%
COc1ccc(CNCCCSc2ncccn2)c(OC)c1 | ? | -7 | -2% | 0% | -4%
Cc1cc(C)nc(Nc2n[nH]c(COc3ccccc3)n2)n1 | 18µM* | -10 | ? | 29% | 23%
Cc1ccc2c(c1)c(-c1csc(N)n1)c(C)n2C | -6% | 13 | 2% | -12% | -7%
O=C(c1ccco1)N(Cc1ccc2c(c1)OCO2)Cc1cc2cc3c(cc2[nH]c1=O)OCO3 | 2% | -12 | -4% | 1% | -2%
COc1ccccc1CNC(=O)CN1C(=O)COc2ccc(S(=O)(=O)N3CCCCC3)cc21 | ? | -8 | ? | 8% | 9%
COc1ccc(S(=O)(=O)N2CCN(C(=O)C3CC(=O)N(c4ccccc4F)C3)CC2)cc1OC (centres undefined) | -25% | -11 | 3% | 1% | 12%
O=C(c1ccc(Br)o1)N1CCN(c2ccccc2F)CC1 | ? | -21 | 7% | 9% | 29%
O=C(/C=C/c1ccc(OCc2ccccc2)c(OCc2ccccc2)c1)c1cccnc1 | 12µM* | -95* | ? | ? | ?
CCOC(=O)c1c(S(=O)(=O)Nc2cccc(-c3ccno3)c2)c(C)n(C)c1C | -14% | 10 | 1% | 10% | -8%
CCOc1ccc(NS(=O)(=O)c2ccc3[nH]cc(C(=O)NC(C)CC)c(=O)c3c2)cc1 (centres undefined) | 21µM* | -13 | ? | -18% | -30%
Cc1ccc2c(c1)c1c(n2CC(O)CN2CCCCCC2)CCCC1 (centres undefined) | 15µM* | -74* | ? | ? | ?
Cc1ccc(N(Cc2ccccc2)C(=O)c2cccc(F)c2)cc1 | ? | -61* | ? | -15% | -12%
C[C@H](CO)N1C[C@H](C)[C@@H](CN(C)C(=O)Nc2ccc(C(F)(F)F)cc2)Oc2ccc(NS(=O)(=O)c3cccs3)cc2C1=O | -15% | -8 | ? | 0% | 0%
CCCCNc1nc(=S)n(-c2ccccc2)c(C)c1C(C)=O | 23µM* | -91* | 16µM* | ? | 16µM*
Cc1nc2c(-c3ccccc3)c[nH]n2c(=O)c1Cc1ccccc1 | 23µM* | -3 | 23µM* | 7% | -4%
